Measurements published in PubChem BioAssay (Tox21).
“And” between values parts separate entries of the source, which are not always exact repeats. Equal entries are not always repeated. Results filed as inconclusive are left out. Entries that show only a call come without a potency. More than one record can exist for a structure, and the calls need not agree. The source made the active and inactive calls. Unless noted, calls come from the whole dose curve; as a rule, active = well fitted curve in the direction sought with a large enough effect in the repeat runs; inconclusive = weak or mixed curves; inactive = no such curve, though single readings can be large; an effect the other way counts as inactive or inconclusive.

Key:
[1] = qHTS assay to identify small molecule antagonists of the glucocorticoid receptor (GR) signaling pathway - cell viability counter screen (AID 720693); note: nearly all actives have a fitted effect of over 55% in size; note: potency is the fitted concentration of half-maximal effect
[2] = qHTS assay for identifying genotoxic compounds that show differential cytotoxicity against isogenic chicken DT40 cell lines with known DNA damage response pathways - wild type cell line (AID 743012); note: nearly all actives have a fitted effect of over 60% in size; note: potency is the fitted concentration of half-maximal effect
How it was run: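 Endpoint: CellTiter-Glo luminescence, 30 min RT. Cells: wild type DT40, 300/well. Exposure: compounds in DMSO, 40 h, 37 C/5% CO2, after ~0.5 h pre-incubation.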

[3] = qHTS assay for identifying genotoxic compounds that show differential cytotoxicity against isogenic chicken DT40 cell lines with known DNA damage response pathways - Rev3 mutant cell line (AID 743014); note: nearly all actives have a fitted effect of over 55% in size; note: potency is the fitted concentration of half-maximal effect
[4] = qHTS assay to identify small molecule antagonists of the androgen receptor (AR) signaling pathway - cell viability counter screen (AID 743033; note: nearly all actives have a fitted effect of over 45% in size)
[5] = qHTS assay to identify small molecule antagonists of the androgen receptor (AR) signaling pathway using the MDA cell line - cell viability counter screen (AID 743041; note: nearly all actives have a fitted effect of over 45% in size; note: potency is the fitted concentration of half-maximal effect)
How it was run: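 Cytotoxicity counter screen: MDA-kb2 AR-luc cells, compound + R1881, 16 h, 37C, 0% CO2; CellTiter-Fluor added at 15.5 h, fluorescence read after 30 min.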

[6] = qHTS assay to identify small molecule antagonists of the thyroid receptor (TR) signaling pathway - cell viability counter screen (AID 743064); note: nearly all actives have a fitted effect of over 50% in size; note: potency is the fitted concentration of half-maximal effect
How it was run: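 Same-well viability check: GH3.TRE-Luc cells stimulated with 1 nM T3 alongside test compound for 23.5 h, followed by CellTiter-Fluor fluorescence.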

[7] = qHTS assay for identifying genotoxic compounds that show differential cytotoxicity against isogenic chicken DT40 cell lines with known DNA damage response pathways - Rad54/Ku70 mutant cell line (AID 743015); note: nearly all actives have a fitted effect of over 60% in size; note: potency is the fitted concentration of half-maximal effect
[8] = molecular target: Androgen receptor (Homo sapiens) (UniProt P10275); experiment: qHTS assay to identify small molecule antagonists of the androgen receptor (AR) signaling pathway (AID 743035; active = well fitted inhibition curve with a large enough effect in the signal ratio in the repeat runs, not every such curve was filed as active; the % refers to the signal ratio; note: potency is the fitted concentration of half-maximal effect)
How it was run: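 R1881 agonist challenge of a HEK293 UAS-beta-lactamase AR reporter line in the presence of compound (16 h, 37C); signal taken as FRET fluorescence after 2 h with LiveBLAzer B/G substrate at room temperature.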

[9] = molecular target: Androgen receptor (Homo sapiens) (UniProt P10275); experiment: qHTS assay to identify small molecule agonists of the androgen receptor (AR) signaling pathway (AID 743036; active = well fitted activation curve with a large enough effect in the signal ratio in the repeat runs, with a control signal flat, not every such curve was filed as active; the % refers to the signal ratio)
How it was run: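 Agonist activity was scored by beta-lactamase reporter fluorescence in stably transfected HEK293 cells exposed to compounds for 16 h at 37C and 5% CO2. Substrate loading took 2 h at room temperature.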

[10] = molecular target: Androgen receptor (Homo sapiens) (UniProt P10275); experiment: qHTS assay to identify small molecule antagonists of the androgen receptor (AR) signaling pathway using the MDA cell line (AID 743042; note: nearly all actives have a fitted effect of over 55% in size)
How it was run: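 MDA-kb2 breast carcinoma cells carrying MMTV-luciferase (AR/GR responsive) were co-treated with compounds and the agonist R1881 for 16 h at 37C. Inhibition read as ONE-Glo luminescence; CellTiter-Fluor fluorescence measured in parallel for cytotoxicity.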

Sequence of Androgen receptor (Homo sapiens) (P10275 whole entry, looked up): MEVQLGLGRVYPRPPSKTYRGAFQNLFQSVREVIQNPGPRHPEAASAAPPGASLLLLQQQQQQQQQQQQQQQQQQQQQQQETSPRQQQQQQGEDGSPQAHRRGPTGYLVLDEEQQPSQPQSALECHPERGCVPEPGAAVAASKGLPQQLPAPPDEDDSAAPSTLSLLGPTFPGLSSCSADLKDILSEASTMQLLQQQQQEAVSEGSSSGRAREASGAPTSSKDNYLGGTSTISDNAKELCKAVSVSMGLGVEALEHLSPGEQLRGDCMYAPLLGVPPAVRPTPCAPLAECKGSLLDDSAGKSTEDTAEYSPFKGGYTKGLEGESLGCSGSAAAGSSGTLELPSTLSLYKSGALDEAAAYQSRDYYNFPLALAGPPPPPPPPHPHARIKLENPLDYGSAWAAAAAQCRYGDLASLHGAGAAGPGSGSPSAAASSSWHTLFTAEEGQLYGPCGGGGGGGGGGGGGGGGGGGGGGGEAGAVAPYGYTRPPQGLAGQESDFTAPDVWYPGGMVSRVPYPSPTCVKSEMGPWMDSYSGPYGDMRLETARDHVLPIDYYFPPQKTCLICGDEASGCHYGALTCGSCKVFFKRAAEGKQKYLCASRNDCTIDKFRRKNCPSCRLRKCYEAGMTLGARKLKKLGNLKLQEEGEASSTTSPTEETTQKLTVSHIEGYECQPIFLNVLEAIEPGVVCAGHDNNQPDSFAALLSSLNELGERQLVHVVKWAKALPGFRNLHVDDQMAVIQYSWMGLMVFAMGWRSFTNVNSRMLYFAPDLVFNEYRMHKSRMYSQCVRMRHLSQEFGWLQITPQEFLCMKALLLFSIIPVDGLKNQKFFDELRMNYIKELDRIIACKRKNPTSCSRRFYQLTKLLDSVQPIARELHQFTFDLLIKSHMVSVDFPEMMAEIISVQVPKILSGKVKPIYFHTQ

Compound	Potency [1]	Potency [2]	Potency [3]	Potency [4]	Potency [5]	Potency [6]	Potency [7]	Potency [8]	Potency [9]	Potency [10]
c1cnccn1	inactive	inactive	inactive	inactive	inactive	inactive				
O=[N+]([O-])c1ccc(F)c(Cl)c1	inactive	inactive	inactive	inactive	inactive	inactive				
CC(=O)[C@H]1CC[C@H]2[C@@H]3CCC4=CC(=O)CC[C@]4(C)[C@H]3CC[C@]12C	3.87 µM (active)	6.68 µM (active) and 13.6 µM (active) and 7.7 µM (active)	9.44 µM (active) and 6.82 µM (active) and 6.86 µM (active)		inactive	60.8 µM (active)				
CCOC(=O)c1ccc(C2CCC(NC[C@H](O)COc3ccc(O)c(NS(C)(=O)=O)c3)CC2)cc1 (stereo partly specified)	inactive	0.356 µM (active)	0.1 µM (active)		inactive	39.9 µM (active)				
O=C1CCCCCCCCCCCCCCCO1	inactive	inactive		inactive	inactive	inactive	inactive			
CCN1C(=O)c2ccccc2C1Nc1ccc(OCCN2CCCCC2)cc1 (stereo unspecified)	inactive	26.6 µM (active)	inactive		inactive	inactive		inactive	inactive	inactive
CCCCCCCCCCCCOCCOCCOCCOCCOCCOCCOCCOCCOCCO	23.9 µM (active)	2.98 µM (active)	5.96 µM (active)	inactive	8.41 µM (active)	9.44 µM (active)				
CN1CCN(Cc2cc(-c3ccc4[nH]c(=O)oc4c3)co2)[C@@H](c2ccc(F)cc2)C1	inactive	14.8 µM (active)	16.6 µM (active)		inactive	46.7 µM (active)				
O=C1NC(=O)[C@@H]2CC=CC[C@H]12	inactive	61.1 µM (active)	48.6 µM (active)	inactive	inactive	inactive				
COc1ccc2cc1Oc1ccc(cc1)C[C@H]1c3c(cc4c(c3Oc3cc5c(cc3OC)CCN(C)[C@@H]5C2)OCO4)CCN1C	inactive	7.5 µM (active)	8.41 µM (active)			13.3 µM (active)				inactive
Cc1nc2n(c(=O)c1CCN1CCC(c3noc4cc(F)ccc34)CC1)CCCC2	inactive	9.44 µM (active)		inactive	inactive		inactive			
OCCN1CCN(CCCN2c3ccccc3Sc3ccc(C(F)(F)F)cc32)CC1	inactive	3.76 µM (active)	1.68 µM (active)			6.68 µM (active)				
CC(C)(C)NSc1nc2ccccc2s1	inactive	inactive	inactive		inactive	inactive		55.9 µM (active)		inactive
O=C1CCc2cc(OCCCCc3nnnn3C3CCCCC3)ccc2N1	inactive	inactive	inactive		inactive	inactive				
CC(C)(C)c1ccc(C(O)CCCN2CCC(C(O)(c3ccccc3)c3ccccc3)CC2)cc1 (stereo unspecified)	inactive	4.22 µM (active) and 3.76 µM (active)	inactive and 9.44 µM (active)		inactive	inactive and 5.96 µM (active)				
CCO[Si](OCC)(OCC)OCC	inactive	inactive	inactive	inactive	inactive	inactive				
COc1cc2nc(N3CCN(C(=O)c4ccco4)CC3)nc(N)c2cc1OC	inactive	10.6 µM (active)	13.3 µM (active)			8.41 µM (active)				
Nc1nc(N)nc(-c2cc(Cl)ccc2Cl)n1	inactive	inactive	inactive		inactive	inactive				
CC(C)NC[C@@H](O)COc1ccc(CC(N)=O)cc1	inactive	inactive	inactive		inactive	inactive				
CN1CCC[C@@H]1CCO[C@](C)(c1ccccc1)c1ccc(Cl)cc1	inactive	9.44 µM (active)	10.6 µM (active)	inactive	inactive	23.7 µM (active)				
COc1c(C)c2c(c(O)c1C/C=C(\C)CCC(=O)OCCN1CCOCC1)C(=O)OC2	inactive	0.531 µM (active)	0.422 µM (active)		inactive	1.68 µM (active)		0.674 µM (active)		inactive
CCC(C)[O-].CCC(C)[O-].CCOC(=O)/C=C(/C)[O-].[Al+3]	inactive	inactive	inactive	inactive	inactive	inactive				
CN(C)C(=O)COC(=O)Cc1ccc(OC(=O)c2ccc(N=C(N)N)cc2)cc1	inactive	inactive	inactive		inactive	inactive				

Compound	Potency [1]	Potency [2]	Potency [3]	Potency [4]	Potency [5]	Potency [6]	Potency [7]	Potency [8]	Potency [9]	Potency [10]
O=C(O)c1cccc(C(F)(F)F)c1	inactive	inactive	inactive	inactive	inactive	inactive				
NC[C@H]1O[C@H](O[C@H]2[C@H](O[C@@H]3O[C@H](CO)[C@@H](O)[C@H]3O)C(O)[C@H](N)C[C@@H]2N)[C@H](N)[C@@H](O)[C@@H]1O (stereo partly specified)	inactive	inactive	inactive	inactive	inactive	inactive				
C1CCC(SSC2CCCCC2)CC1	inactive	inactive		inactive	inactive		inactive			
CC(C)CCCCCOC(=O)CCS	inactive	inactive		inactive	inactive	inactive	inactive			
OC1CCC(C2CCCCC2)CC1 (stereo unspecified)	inactive	inactive		inactive	inactive	inactive				
C=CCCC(=O)/C=C/C1C(C)=CCCC1(C)C (stereo unspecified)	inactive	inactive		inactive	inactive					
CCCCOC(=O)CO	inactive	inactive			inactive	inactive	inactive			
Nc1ccc(Oc2ccc(Cl)cc2)cc1	inactive	inactive		inactive	inactive	inactive	59.8 µM (active)			
Cc1c(F)c(N2CCNC(C)C2)cc2c1c(=O)c(C(=O)O)cn2C1CC1 (stereo unspecified)	inactive	inactive			inactive		inactive			
CNc1ccc([N+](=O)[O-])cc1	inactive		68.7 µM (active)	inactive			68.7 µM (active)	inactive		inactive
C[Si](Cl)(c1ccccc1)c1ccccc1	inactive	inactive		inactive	inactive					
CC(N=C(NC#N)Nc1ccncc1)C(C)(C)C (stereo unspecified)	inactive		inactive	inactive	inactive	inactive				
C[C@H]1NCc2cc(-c3ccc4c(=O)c(C(=O)O)cn(C5CC5)c4c3OC(F)F)ccc21	inactive		inactive	inactive	inactive	inactive	inactive			
C=CCn1c(=O)n(CC=C)c(=O)n(CC=C)c1=O	inactive	inactive		inactive	inactive	inactive	inactive			
Nc1nc(-c2ccccc2)cs1	inactive	inactive		inactive	inactive	inactive	inactive			
CC(C)Cn1cnc2c(N)nc3ccccc3c21	inactive	inactive			inactive	inactive			inactive	inactive
Cl[Si](Cl)(c1ccccc1)c1ccccc1	inactive		inactive		inactive		inactive			
S=C([S-])NCCNC(=S)[S-].S=C([S-])NCCNC(=S)[S-].[Mn+2].[Zn+2]	inactive		33.5 µM (active)	inactive	inactive		29.8 µM (active)			
CCC(COC(=O)CCS)(COC(=O)CCS)COC(=O)CCS	inactive	inactive		inactive	inactive	inactive				
Cc1ccc(-c2ccccc2)cc1	inactive	inactive			inactive	inactive	inactive			
Cc1cc(C(C)(C)C)cc(C)c1CC1=NCCN1	inactive	inactive			inactive	inactive	inactive			
ClCCl	inactive		inactive	inactive	inactive	inactive		inactive	inactive	inactive
